Structures are written as SMILES. Active and inactive are the calls of the source. How the source made its calls: active means hit-call score of the fitted dose curve at least 0.9, where 1 is the maximum; inactive means score below 0.9.

Read-out in the assay: Monokine induced gamma interferon (MIG), CXCL9 (gene 4283)
As to the kind of experiment: BSK_BE3C_MIG: BioMAP Diversity Plus: BE3C Assay for Monokine induced gamma interferon (MIG) Biomarker Activity (AID 2283035).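 On outcome: MIG protein measured by ELISA in BE3C cultures after 24 h of dosing.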 The note with it: primary human bronchial epithelial cells; actives raise or lower the signal. The procedure, abridged:
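hu bronchial epithelial 1° cells, 24 h cpd; MIG by ELISA; bidirectional fit, DMSO = baseline.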
On to `CCNc1cccc(C)c1`, for which the outcome was inactive.

For `CN1CCN(Cc2cc(-c3ccc4[nH]c(=O)oc4c3)co2)[C@@H](c2ccc(F)cc2)C1`, the result was inactive.

What is called AC50 is the concentration at which the activity in the assay is half-maximal. For the molecule `Cc1nc(-c2ccc3c(c2)CCN(CCC2CCC(NC(=O)/C=C/c4ccc(F)cc4)CC2)CC3)no1` (stereo not drawn), the AC50 was 13.5 µM (active).

With `O=c1c(O)c(-c2ccc(O)c(O)c2)oc2cc(O)cc(O)c12`, the result was inactive.

In the case of `CN[C@H]1CC[C@@H](c2ccc(Cl)c(Cl)c2)c2ccc(S(N)(=O)=O)cc21`, the AC50 is 36.7 µM (active).

Turning to `CCCCN(CCCC)CCCC`, the result was inactive.

In the case of `COC(=O)c1ccc(O)cc1`, the outcome was inactive.

Consider `CC1=C(/C=C/C(C)=C/C=C/C(C)=C/CO)C(C)(C)CCC1`, for which the result was inactive.

In the case of `CNC(=O)[C@H]1O[C@@H](n2cnc3c(NCc4cc(Cl)ccc4OCc4cc(C)no4)ncnc32)[C@H](O)[C@@H]1N`, the result was inactive.

For the molecule `Cc1cc(=O)[nH]c(=S)[nH]1`, the result was inactive.

Take `CCCCc1ccc2c(n1)[C@@H](c1ccc(OC)cc1C[C@H](C)C(=O)O)[C@H](C(=O)O)[C@H]2c1ccc2c(c1)OCO2`: the outcome was inactive.

For the molecule `FC(F)(F)C(F)(F)C(F)(F)C(F)(F)C(F)(F)C(F)(F)CCI`, the outcome was inactive.

Consider `C=CCOC(=O)c1ccccc1C(=O)OCC=C`, for which the result was inactive.

`O=[N+]([O-])C(CO)(CO)CO`: the result was inactive.

Regarding `Oc1ccc2ccccc2c1N=Nc1ccccc1`, the result was inactive.

As for `O=C(N[C@@H](Cc1ccccc1)[C@@H](O)C(=O)N1C[C@@H](O)[C@@H](O)C1)c1cc2cc(Cl)ccc2[nH]1`, the result was inactive.

With `CCCCCCCCCCCCCCCC`, the outcome was inactive.

In the case of `CCCCCCCCCCC`, the result was inactive.
